For orientation: AC50 means the concentration at which the activity in the assay is half-maximal.

The record followed here is PubChem BioAssay AID1851 (National Center for Advancing Translational Sciences (NCATS), 2009).

Each structure is given as a SMILES string. Among all 16,000 compounds or so, about 5,100 (32%) were called active. Another 25% or so got no clear call; they are omitted. This is one part of the list. Some compounds were tested as several samples or in several runs, with calls that do not always agree. Values without a mark were called inactive. The call rests on the fitted dose curve; in most records, active means well fitted curve in the direction sought with a large enough effect; inconclusive means small, poorly fitted or top-dose-only effect, or effect the other way; inactive means no such curve, though single readings can be large or run the other way.
On the % scale 0 is the no-effect control and ±100 the full control effect.

Chain of Cytochrome P450 3A4 (Homo sapiens) (P08684 whole entry, looked up): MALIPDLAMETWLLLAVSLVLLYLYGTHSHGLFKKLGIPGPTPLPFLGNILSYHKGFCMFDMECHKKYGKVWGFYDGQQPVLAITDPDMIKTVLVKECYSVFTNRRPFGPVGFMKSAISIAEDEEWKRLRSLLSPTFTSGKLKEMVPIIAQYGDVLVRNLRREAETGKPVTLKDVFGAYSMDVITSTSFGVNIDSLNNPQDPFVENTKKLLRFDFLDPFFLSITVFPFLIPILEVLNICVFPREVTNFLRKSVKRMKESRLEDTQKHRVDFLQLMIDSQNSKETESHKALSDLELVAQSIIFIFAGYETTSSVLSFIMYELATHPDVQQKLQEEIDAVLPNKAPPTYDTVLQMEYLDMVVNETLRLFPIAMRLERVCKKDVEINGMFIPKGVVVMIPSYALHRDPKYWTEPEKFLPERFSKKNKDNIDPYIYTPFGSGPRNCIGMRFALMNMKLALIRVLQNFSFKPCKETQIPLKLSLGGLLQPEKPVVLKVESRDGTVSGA

This experiment concerns the target Cytochrome P450 3A4 (Homo sapiens) (UniProt P08684). As to the kind of experiment: Cytochrome panel assay with activity outcomes. Conditions: recombinant CYP, pro-luciferin dealkylation, luminescence, p450-cyp3a4; series mostly up to 57.1 µM; activity, negative = inhibition: at the top concentration.
As for `COc1ccc2c(c1)-c1ccccc1S(=O)(=O)N2C(C)=O`, the “activity, negative = inhibition” value is -6.85%. Consider `COCCn1c(C)cc2c(c1=O)C(c1ccccc1F)C(C#N)=C(N)O2` (stereo not given), for which the AC50 is 5.62 µM (active). `CCN1CC=C2C(C#N)=C(N)C(C#N)(C#N)[C@H](c3ccoc3)[C@H]2C1`: the AC50 was 11.2 µM (active). On the same count and under the same terms, with `O=c1c(-c2cccs2)nc2cncnc2n1Cc1ccccc1` the figure was 6.31 µM (active).

With `O=C(NC(=S)Nc1nc(-c2ccc(Br)cc2)cs1)c1cccnc1`, the activity, negative = inhibition is -14.3% [at 2.29 µM]. For `CCCC/C=C/C(NC(=O)c1ccccc1)c1ccccc1` (stereo not given), the half-maximal activity concentration (AC50) was 15.8 µM (active). Same read-out and setting: to `Nc1ccccc1C(=O)/C=C\c1ccc2c(c1)OCO2` belongs 3.16 µM (active).

As for `O=c1c(-c2ccccc2)nc2cncnc2n1-c1ccccc1`, the “activity, negative = inhibition” value is -27.5%. The same measure, in the same setting: to `COc1cccc(C(c2c(C)[nH]n(-c3ccccc3)c2=O)c2c(C)[nH]n(-c3ccccc3)c2=O)c1O` belongs 2.06%. For the compound `COc1ncc2ncc(=O)n(Cc3ccc(F)cc3)c2n1`, the AC50 was 10 µM (active).

Regarding `C[C@@H]1/C=C\CC(=O)OC[C@H](C)C(=O)N2CCC[C@@H]2C(=O)OC1`, the activity, negative = inhibition was -18.8% [at 11.4 µM]. Consider `CN1CCC2(CC1)CCN(S(=O)(=O)c1ccccc1)CC2`, for which the “activity, negative = inhibition” value was -12.4%. Consider `N=C(N)S[C@H]1c2ccccc2-c2cc([N+](=O)[O-])ccc21`, for which the AC50 is 5.01 µM (active).

Turning to `C/C(=C\c1ccco1)C1C(C#N)=C(N)Oc2n[nH]c(-c3ccccc3)c21` (stereo not given), the AC50 is 3.98 µM (active).

With `Cc1ccc(-c2nn(C)c(=O)c3ccccc23)cc1CNC(=O)Cn1nc(-c2ccccc2)c2ccccc2c1=O`, the “activity, negative = inhibition” value was -27.5% [at 11.4 µM]. Same read-out and setting: to `CC(C)(SCc1ccccc1)[C@H](N)C(=O)O` belongs -12.3% [at 11.4 µM].

Turning to `Cn1cc(C2=C(c3ccc(Cl)cc3Cl)C(=O)NC2=O)c2ccccc21`, the AC50 was 2.51 µM (active).

For `O=C(O)[C@@H](O)[C@@H](O)[C@@H](O)[C@@H](O)c1nc2ccccc2s1`, the activity, negative = inhibition was -23.6% [at 11.4 µM].

Regarding `CC(C)(C)N1C(=O)[C@H]2[C@@H]3[C@H](O)C=CC(=O)[C@H]3CC[C@H]2C1=O`, the activity, negative = inhibition is -16.6% [at 11.4 µM].

For the compound `N#C[C@H](c1ccccc1)N1CCCN([C@@H](C#N)c2ccccc2)C1c1ccccc1O` (stereo not given in full), the activity, negative = inhibition is -24.5% [at 11.4 µM]. On to `COC(=O)c1c(NC(=O)C(C)(C)C)sc2c1C(C(=O)OC)CC2` (stereo not given), for which the “activity, negative = inhibition” value was 15.7%. With `O=C(/C=C/c1ccc(Cl)cc1)NCCN1CCOCC1`, the “activity, negative = inhibition” value is -23.9%. Consider `OC[C@@H]1O[C@@H](N2CCN([C@@H]3O[C@@H](CO)[C@@H](O)[C@H](O)[C@H]3O)CC2)[C@@H](O)[C@H](O)[C@H]1O`, for which the activity, negative = inhibition was 2.3% [at 11.4 µM]. `Cc1ccc(C(=O)N/C(=C/C=C/c2ccccc2)C(=O)NCc2ccco2)cc1`: the AC50 was 5.01 µM (active). Consider `Cc1nn(-c2ccc(F)cc2)c(Cl)c1/C=C(\CCC(=O)O)c1nc2ccccc2s1`, for which the “activity, negative = inhibition” value was 21.6%.

As for `CC(=O)Nc1ccc(-c2cc(-c3ccc(NC(C)=O)cc3)nc(-c3ccccc3)n2)cc1`, the activity, negative = inhibition is -4.31% [at 2.29 µM]. Consider `CC(C)C(NC(=O)OCc1ccccc1)C(=O)O` (stereo not given), for which the “activity, negative = inhibition” value is 2.93%. On the same count and under the same terms, to `COc1ccccc1OCCCCCc1c(C)n[nH]c1C` belongs 14.8%; to `Cc1cc(Oc2ccc(-c3ccccc3)cc2)nc(N2CCOCC2)n1`, -13.8%; to `O=C(O)/C=C\c1c2ccc(=O)c(O)c-2oc2c(O)c(O)ccc12`, -22.7% [at 11.4 µM]. Still for that read-out and setting: with `CC(C)c1nc2oc3ccccc3c(=O)c2c(=O)n1-c1ccccc1` the figure was 26.1%.

As for `CCCCn1cnc2c(c(CC#N)nn2-c2ccccc2)c1=N`, the “activity, negative = inhibition” value is -13.4% [at 11.4 µM]. As for `CCOC(=O)N/N=C1/C[C@@H](O)[C@@H](O)[C@@H]2[C@@H]3C(=O)N(Cc4ccc5c(c4)OCO5)C(=O)[C@H]3CC[C@@H]12`, the AC50 was 3.98 µM (active). Same read-out and setting: with `Cc1c(NC(=O)CN2C(=O)C3C4C=CC(C4)C3C2=O)c(=O)n(-c2ccccc2)n1C` (stereo not given) the figure was 22.4 µM (active).

`Cc1ccc(NC(=O)N/C=C/c2ccc(Cl)cc2)cc1`: the concentration at half-maximal activity (AC50) is 0.0501 µM (active).

For `Cc1cccc(NC2=NC(=S)N(c3ccc(C(=O)O)cc3)C23CCCCC3)c1`, the activity, negative = inhibition is 10.4% [at 2.29 µM]. For the compound `CC(C)CNC(=O)O`, the activity, negative = inhibition was -6.31% [at 11.4 µM].

Consider `CCCCSc1nnc(-c2cc3c(C(F)(F)F)nn(C)c3s2)n1C`, for which the “activity, negative = inhibition” value is -20.2%. As for `O=S(=O)(c1ccc(F)cc1)N1CC2CCCN2c2ccc(C(F)(F)F)cc21` (stereo not given), the AC50 is 6.31 µM (active). For `O=C(CSc1nc2ccccc2c(=O)n1NC(=O)Cc1ccccc1)NCc1ccccc1Cl`, the AC50 is 5.62 µM (active). Same read-out and setting: with `COc1ccc(CNc2ccnc(-c3ccccc3CN(C)C)n2)c(OC)c1` the figure was 5.01 µM (active). Consider `Cc1ccccc1-c1cncnc1N(C)Cc1ccco1`, for which the AC50 is 1.58 µM (active). `O=C(CCN1CCN(c2ccccc2F)CC1)Nc1ccccc1F`: the “activity, negative = inhibition” value was -5.33%. Consider `COc1ccc2oc(-c3ccc(C)c(NC(=O)c4ccc(N5CCOCC5)c([N+](=O)[O-])c4)c3)nc2c1`, for which the AC50 is 6.31 µM (active). Consider `CN1CCN(NC(=O)c2ccccc2F)CC1`, for which the “activity, negative = inhibition” value was 4.34%. On the same count and under the same terms, with `CN(C)Cc1ccc(O)c(CN(C)C)n1` the figure was -18.2% [at 11.4 µM]; with `COc1cccc(N2CCN(C(=O)Nc3ccc4c(c3)NC(=O)CO4)CC2)c1`, -22.6%. With `CC(=O)NN1C(=O)c2ccc(Oc3ccc([N+](=O)[O-])cc3)cc2C1=O`, the “activity, negative = inhibition” value is 1.67%. `c1cncc(-c2nccc(NCc3cccs3)n2)c1`: the AC50 is 1 µM (active).

As to `O=C(N[C@@H](c1ccccc1)[C@@H]1C[C@H]1C(=O)O)OCc1ccccc1`, the “activity, negative = inhibition” value was -15.8%. On the same count and under the same terms, to `COc1cc(/C=C/C(=O)O)cc(S(=O)(=O)NCCCO)c1OC` belongs -24.1% [at 11.4 µM]; to `COc1cc(C2C(C(=O)c3ccc(C)o3)=C(O)C(=O)N2CCc2ccccc2)ccc1O` (stereo not given), -10.4%. In the case of `O=C(Nc1nc2ccccc2n1Cc1ccccc1)c1ccc(COc2ccccc2[N+](=O)[O-])o1`, the AC50 was 4.47 µM (active). For `CN1CCN(c2ncc3nc(-c4cccs4)c(=O)n(CCc4ccccc4)c3n2)CC1`, the AC50 was 20 µM (active). Still for that read-out and setting: with `O=C1c2ccccc2C(=O)N1CCCCN(C(=O)c1ccc([N+](=O)[O-])cc1)c1ccc(Cl)cc1` the figure was 25.1 µM (active).

`COc1ccccc1CNc1ncncc1-c1cccc(NS(C)(=O)=O)c1`: the AC50 is 0.251 µM (active). On to `CCN1C(=O)[C@H]2[C@H]3[C@H](O)[C@H](O)C/C(=N/O[C@@H]4O[C@@H](COC(C)=O)[C@@H](OC(C)=O)[C@@H](OC(C)=O)[C@H]4OC(C)=O)[C@H]3CC[C@@H]2C1=O`, for which the activity, negative = inhibition is -8.67% [at 11.4 µM]. `Cc1ccc(C)c(/C(O)=C2\C(=O)C(=O)N(Cc3cccnc3)C2c2cccnc2)c1` (stereo not given): the “activity, negative = inhibition” value was 25.2%. Same read-out and setting: to `CC(=O)NC(CCS(C)(=O)=O)C(=O)Nc1c(F)cccc1F` (stereo not given) belongs -3.35%. For the compound `CO/N=C(\C(=O)N[C@@H]1C(=O)N2C(C(=O)[O-])=C(C[N+]3(C)CCCC3)CS[C@@H]12)c1csc(N)n1`, the activity, negative = inhibition is 24.4% [at 25.6 µM].

Consider `COc1ccc(Nc2ncc(C(=O)N3CCN(c4ccc(F)cc4)CC3)c3ccccc23)cc1`, for which the “activity, negative = inhibition” value was -5.25% [at 2.29 µM]. On to `CC(C)C(NS(=O)(=O)c1cccs1)C(=O)NCCN1CCN(c2ccccc2)CC1` (stereo not given), for which the AC50 is 5.01 µM (active). Consider `CCC(=O)N1CCN(C(=O)c2ccccc2)CC1`, for which the “activity, negative = inhibition” value was 6.01%. In the case of `O=C1C[C@H]2C(=O)[C@@H]1[C@@H](C(=O)O)[C@H]2C(=O)O`, the activity, negative = inhibition was -3.12% [at 11.4 µM]. With `COc1ccccc1-c1nccc(-n2ccnc2)n1`, the AC50 is 1.58 µM (active). On the same count and under the same terms, to `N#CCCn1c(=O)c(CCc2ccccc2)nc2cnc(Oc3ccccc3)nc21` belongs 2.51 µM (active); to `CCCC[C@@H]1C[C@H]1C(NC(=O)c1cccs1)c1ccc(C(F)(F)F)cc1` (stereo not given in full), 3.16 µM (active).

With `COc1cccc(Cn2c(=O)c(-c3ccccc3)nc3cnc(OC)nc32)c1`, the AC50 is 7.94 µM (active). In the case of `O=C(CSC1=NCCS1)N1CCN(c2ccc(Cl)cc2)CC1`, the AC50 is 15.8 µM (active). The same measure, in the same setting: with `COc1ccccc1CNC(=O)CSc1nc2nc(C)cc(C)n2n1` the figure was 14.1 µM (active).

As to `CN1CC[C@@]2(CCCN(C(=O)c3cccc(F)c3)C2)C1`, the “activity, negative = inhibition” value was -27.3%. Take `Cc1ccc(C)c(NC(=O)c2ncn[nH]2)c1`: the concentration at half-maximal activity (AC50) was 14.1 µM (active). For `C/C(CC(=O)Nc1cc(Cl)ccc1Cl)=N\NC(N)=S`, the AC50 is 14.1 µM (active). In the case of `Cc1ccc(S(=O)(=O)N[C@H]2COC(=O)C/C=C\[C@@H](C)COC(=O)C/C=C\[C@@H]2C)cc1`, the AC50 was 3.16 µM (active) and the activity, negative = inhibition is -13.2% [at 11.4 µM].

As to `COC(=O)C1CC1C(NC(=O)[C@@H]1CCCN1)c1ccccc1` (stereo not given in full), the AC50 is 12.6 µM (active). Turning to `CN(Cc1ccco1)c1cc(-c2cccnc2)ncn1`, the AC50 is 3.16 µM (active).

For `CCOC(=O)N/N=C1/C[C@@H](O)[C@@H](O)[C@@H]2[C@@H]3C(=O)N(CC)C(=O)[C@H]3CC[C@@H]12`, the activity, negative = inhibition is -14.4% [at 11.4 µM]. Take `Cc1nc2cc(NC(=O)CSc3nc4c(C)cccc4cc3C#N)ccc2s1`: the AC50 was 2.82 µM (active). Regarding `CNc1nc(-c2cccnc2)nc2ccccc12`, the AC50 is 6.31 µM (active). For `CC(C)(C)N1C(=O)[C@H]2[C@H]3[C@H](O)[C@H](O)C/C(=N/OC[C@@H](O)COCc4ccco4)[C@@H]3CC[C@@H]2C1=O`, the AC50 was 5.01 µM (active).

Consider `Cc1nn(C)cc1C(=O)NNC(=S)Nc1ccccc1`, for which the activity, negative = inhibition is 3.36% [at 2.29 µM]. `O=C(ON=C1CCN(S(=O)(=O)c2ccccc2)CC1)c1ccccc1`: the “activity, negative = inhibition” value was 2.57%. As to `CCC(=O)Nc1nonc1-c1nc2ccccc2n1N(C(=O)CC)C(=O)CC`, the AC50 was 22.4 µM (active). Take `Cc1ccc(C(c2nnnn2CC2CCCO2)N2CCN(C(=O)c3ccco3)CC2)cc1` (stereo not given): the AC50 is 3.55 µM (active). Still for that read-out and setting: to `Cc1ccccc1-n1nc2c(c1NC(=O)c1ccc(S(=O)(=O)N(C)C)cc1)CSC2` belongs 14.1 µM (active). As to `Cn1nc(C(F)(F)F)c(/C=N/OC(=O)c2ccc(Cl)cc2)c1Cl`, the “activity, negative = inhibition” value was -0.892%. For the compound `Cc1cc(Cl)nc(NC(=O)CSc2ccc(Cl)cc2)n1`, the “activity, negative = inhibition” value is -7.2% [at 11.4 µM].

Turning to `Cc1ccc(S(=O)(=O)N[C@H]2COC(=O)CC=C[C@@H](C)[C@H]3C=C[C@H](O)[C@@H](COC(=O)CC=C[C@H]2C)O3)cc1`, the AC50 is 3.16 µM (active) and the activity, negative = inhibition is -9.33% [at 11.4 µM].
